# From PubChem
# BJeLR viability: MLPCN primary cell-based screen for lethality selective to Ras in HRASV12 cells; BJeLR (HRASV12) viability, CellTiter-Glo ATP luminescence, 48 h; inhibition, % (concentration not given with the values); 300,000 tested, 0.17% active; in the data active means inhibition above about 50%
# PrP UTR inh: inhibition of PrP 5' UTR reporter expression | cell-based PrP 5' UTR mRNA reporter, plate reader | inhibition, % (test concentration not listed) | 340,000 tested, 0.35% active | AID 488862, 2010; in the data active means inhibition above about 52%; further: 0 = median of the neutral control wells
# PfHsp40 yeast: rescue of yeast from PfHsp40 toxicity, primary screen, S. cerevisiae, ATP luminescence; growth rescue, % at 12.5 µM; 340,000 tested, 0.68% active; S. cerevisiae expressing PfHsp40, growth rescue; in the data active means growth rescue above about 28%, passing the limit was not always enough;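 further: yeast W303a lacking pdr1 and pdr3 grown in galactose medium; growth measured after three days at 30 °C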
# Mtb FBA inh: Mtb FBA enzyme inhibitors, primary screen, biochemical, fluorescence, strain H37Rv. Fructose-bisphosphate aldolase (Mycobacterium tuberculosis (strain ATCC 25618 / H37Rv)), …. purified M. tuberculosis FBA, fluorescence read-out. inhibition, % at 1 µM. 360,000 tested, 2.3% active. AID 588726, 2011; in the data active means inhibition above about 27%;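 further: 0% = vehicle and 100% = reference inhibitor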
# Target sequence (P9WQA3 whole entry, looked up): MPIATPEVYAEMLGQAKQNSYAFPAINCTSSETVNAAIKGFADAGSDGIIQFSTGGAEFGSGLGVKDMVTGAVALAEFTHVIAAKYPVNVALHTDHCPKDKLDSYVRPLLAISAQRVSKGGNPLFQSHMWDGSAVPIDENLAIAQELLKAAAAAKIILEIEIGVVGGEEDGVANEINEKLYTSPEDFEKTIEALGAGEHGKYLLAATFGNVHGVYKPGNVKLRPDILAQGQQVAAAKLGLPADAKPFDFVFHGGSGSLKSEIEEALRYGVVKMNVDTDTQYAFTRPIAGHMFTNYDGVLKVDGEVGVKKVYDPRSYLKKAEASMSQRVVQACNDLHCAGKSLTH
# GDH-TPI inh: GDH-TPI coupling enzyme inhibitors, primary screen, artefact control for M. tuberculosis FBA inhibitor project, biochemical, absorbance, full deck | GDH-TPI coupled enzyme counterscreen, NADH absorbance | inhibition, % at 4.8 µM | 360,000 tested, 1.2% active | AID 588335, 2011; in the data active means inhibition above about 30%;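 further: 0% = DMSO wells and 100% = wells lacking the enzyme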
# PrPC TRFRET: inhibitors of human cell surface prion protein PrPC, primary screen, cell-based, TR-FRET | Major prion protein (Homo sapiens), P04156 | TR-FRET read-out | inhibition, % at 13.8 µM | 370,000 tested, 0.43% active; in the data active means inhibition above about 24%; further: 0% = median of the test wells and 100% = reference compound wells
# An asterisk follows results filed as active; nt = no result shown; + = active, no number. Compounds with a hit are over-represented: about 4.5% of the library has one in this group of screens.
SMILES,BJeLR viability,PrP UTR inh,PfHsp40 yeast,Mtb FBA inh,GDH-TPI inh,PrPC TRFRET
Cc1nn(C)cc1NC(=O)C[C@H]1CC[C@H]2[C@@H](COc3ccc(NC(=O)Nc4ccccc4)cc3C(=O)N2C)O1,nt,nt,nt,nt,nt,0
C#CCn1c(=NC(=O)c2ccc(S(=O)(=O)N3CCc4ccccc4C3)cc2)sc2cc(S(N)(=O)=O)ccc21,9,-10,1,10,48*,nt
COc1ccc(C/C(O)=C(\C#N)c2nc3ccccc3s2)cc1,4,-13,-2,-3,46*,nt
CSc1ccc(CCNC(=O)c2cccc3c2C(=O)N(C2CCCCC2)C3)cc1,-5,-19,3,0,-1,nt
CCOc1ccc(-c2cc(C(=O)OC)c3n(c2=O)CCC3)cc1,nt,nt,nt,nt,nt,-4
COc1ccc(-n2nnc3c(SC(C(C)=O)C(=O)N(C)C)ncnc32)cc1 (centres undefined),-2,-25,0,-2,32*,-14
Nc1nc(=O)n(C2OC(CO)C(O)C2O)cc1F (centres undefined),nt,nt,nt,-5,nt,-1
COc1ccc(OC)c(S(=O)(=O)N2CCC(C(=O)N3CCN(C4CCCCC4)CC3)CC2)c1,nt,nt,nt,nt,nt,-1
C#CCN1CC(N(C)CCOC(=O)c2cc3ccccc3[nH]2)CS1(=O)=O (centres undefined),nt,nt,nt,nt,nt,-1
O=C1NC(=O)C(=CC=Cc2ccccc2)S1,nt,nt,nt,-2,38*,-5
Cn1ccsc1=NC(=O)c1ccc([N+](=O)[O-])o1,-3,-21,248*,-2,14,-35
O=C(OC12CCCN(C1)/C(=C/c1ccncc1)C2)C1CCCCC1 (centres undefined),nt,nt,nt,nt,nt,6
COc1ccc2[nH]c(=O)c(CN(CCO)C(=O)NCc3ccccc3)cc2c1,-1,-19,-1,18,15,-2
N#CC(C#N)=C1C=CC=CN1/C(=C\c1ccco1)C(=O)c1ccc(Cl)cc1,nt,-3,0,4,44*,-6
CC(C)(C)N(Cc1cn(Cc2ccccc2)nn1)S(=O)(=O)c1ccc(N2CCCCC2)cc1Br,nt,nt,nt,nt,nt,15
CS(=O)(=O)c1ccc2nc(NC(=O)c3cccc([N+](=O)[O-])c3)sc2c1,9,-25,-2,-2,39*,-4
Cc1cc(C(=O)Nc2nc(C)c(C(=O)N(C)C)s2)ccc1[N+](=O)[O-],-2,-62,-1,-2,8,-17
CCCCC(c1nc2ccccc2[nH]1)n1c(-c2ccccc2)nc2ccccc21 (centres undefined),nt,nt,nt,4,nt,7
C/C(=N\NC(=O)c1ccc2c(c1)OCO2)c1ccc(NS(C)(=O)=O)cc1,9,-15,-1,-4,36*,12
CN(C)CCCNC(=O)c1cc2c3ccccc3n(C)c2s1,-1,-3,0,7,18,5
O=c1[nH]c(=O)n(C2OC(CO)C(O)C2O)cc1F (centres undefined),nt,35,203*,-1,-9,nt
CCCN(CCC)C1=CC(=[N+]2CCCC2)CC(C)(C)C1,9,-2,0,-3,46*,13
COc1ccc(C(NC(N)=O)c2ccccc2)cc1 (centres undefined),-4,-28,73*,-1,-4,-2
CCNC(=S)N/N=C/c1cn(Cc2ccc(F)cc2)c2ccccc12,-2,-14,3,-1,22,9
CCC[C@H]1[C@@H](NC(=O)C2CCCCC2)CC[C@@]23CCCN2C(=O)CCC[C@@H]13,nt,nt,nt,nt,nt,-5
SMILES,BJeLR viability,PrP UTR inh,PfHsp40 yeast,Mtb FBA inh,GDH-TPI inh,PrPC TRFRET
Cc1nn2c(-c3cccnc3)ccnc2c1-c1ccccc1,4,-18,1,0,4,-8
CCN(CC)C(=O)CC[C@H]1CC[C@]2(CCCN(Cc3ccccn3)C2)O1,nt,nt,nt,nt,nt,2
COc1cc(/C=C2\SC(N3CCc4ccccc4C3)=NC2=O)cc(OC)c1OC,12,-25,2,-1,27,-1
O=C(NN=Cc1cc(=O)[nH]c(=O)[nH]1)c1ccncc1,nt,-12,30*,-1,0,0
O=C(O)c1ccc(-c2ccccc2)[nH]1,5,-21,0,2,-5,2
CC(C)(C)c1cc(C=C(C#N)C#N)cc(C(C)(C)C)c1O,nt,29,211*,-22,9,-3
CC(=O)c1cccc(NC(=O)c2cc(-c3cccs3)on2)c1,-1,4,-1,3,14,4
CC(NC(=O)c1cn(C)c2ccc(S(=O)(=O)N3CCCC3)cc2c1=O)c1ccc2c(c1)OCCO2 (centres undefined),-8,-7,42*,1,6,0
Cn1cc(C(=O)N/N=C/c2cccs2)c2ccccc21,0,-42,1,-1,43*,6
O=C(Cn1nnc(-c2ccccc2F)n1)Nc1ccc(F)cc1F,nt,nt,nt,nt,nt,7
COc1ccc([N+](=O)[O-])c(S(=O)(=O)c2ccc(Cl)cc2)n1,5,-25,50*,0,2,0
Cc1ccc(CONC(=O)c2ccc([N+](=O)[O-])cc2)cc1,nt,-9,38*,3,9,2
Cn1cc(/C=C(\NC(=O)c2ccccc2Cl)C(=O)NCCCN2CCOCC2)c2ccccc21,0,1,-1,0,34*,-12
Cn1c(=O)c2cc(NC(=O)NCCc3ccccc3)ccc2n1Cc1cccc(C(F)(F)F)c1,nt,nt,nt,130*,6,6
COc1cc(C(=O)NC2CCCCN(Cc3ccc(Cl)cc3)C2=O)cc(OC)c1OC (centres undefined),nt,nt,nt,nt,nt,5
Clc1cccc(-c2ccc(/C=N/n3cnnc3)o2)c1Cl,-6,3,1,3,34*,4
CC(C)(C)c1cc(NC(=O)COC(=O)c2ccccc2O)n(-c2ccccc2)n1,nt,nt,nt,4,-4,1
COc1cccc(N2C(N)=NC(N)=NC2(C)C)c1,79*,-22,0,0,-1,-5
c1ccc2oc(-c3ccc4c(c3)CNCc3cnnn3-4)cc2c1,nt,nt,nt,+,nt,-9
Cc1cc(-n2c(SCC(=O)NCCC3=CCCCC3)nc3n[nH]c(C)c3c2=N)ccc1Cl,59*,7,-1,16,15,7
COC(=O)[C@]12C[C@H](CC(=O)NCCC(C)C)C(=O)N(Cc3ccc4c(c3)OCO4)C1=C[C@H](C(C)C)O[C@@H]2C1CC1,nt,nt,nt,nt,nt,2
COc1ccccc1C(=O)n1ccc2ccc(-c3ccc4ccn(Cc5ccc(C#N)cc5)c4c3)cc21,nt,nt,nt,nt,nt,-5
